Reference: PubChem BioAssay (NCI)
The panel holds about 79,000 compounds, 15% with a hit somewhere; the sample as a whole holds those more often. Activity calls are given as the source filed them. Rule as the data show it: active = growth inhibition above about 70%; inactive = the rest.

How the values were obtained:
[1] = NCI Yeast Anticancer Drug Screen. Data for the rad50 strain (AID 155);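 also: 0% = growth of vehicle-only cultures of the same strain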; conditions: S. cerevisiae rad50 strain growth inhibition; at 50.0 µM; hits give high values
Procedure, shortened: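 Cells are treated with compound, grown, and their growth is then scored against vehicle-only cultures of the same repair-deficient yeast strain.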

[2] = NCI Yeast Anticancer Drug Screen. Data for the mec2-1 strain (AID 157); conditions: S. cerevisiae mec2-1 strain, at 50.0 µM, hits give high values
Procedure, shortened: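 Compounds were applied to mec2-1 yeast cells. Their growth was then compared with that of vehicle-treated cultures to give growth inhibition.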

[3] = NCI Yeast Anticancer Drug Screen. Data for the sgs1 mgt1 strain (AID 161);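 also: 0% = growth of cultures given vehicle only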; conditions: S. cerevisiae sgs1 mgt1 strain, at 50.0 µM, hits give high values
Procedure, shortened: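 Yeast cells carrying a defined DNA-repair defect were exposed to test compounds. Growth inhibition was measured relative to vehicle-treated controls.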

[4] = NCI Yeast Anticancer Drug Screen. Data for the cln2 rad14 strain (AID 165);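 also: 0% = growth equal to vehicle treated cultures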; conditions: S. cerevisiae cln2 rad14 strain, at 50.0 µM, hits give high values
Procedure, shortened: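 Strain: cln2 rad14 yeast, altered in cell cycle control and DNA damage repair. Read-out: growth inhibition vs vehicle.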

[5] = NCI Yeast Anticancer Drug Screen. Data for the bub3 strain (AID 167); conditions: S. cerevisiae bub3 mutant strain, at 50.0 µM, hits give high values
Procedure, shortened: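 Part of a panel of yeast mutants defective in DNA damage repair or cell cycle regulation. Each strain is grown with compound, and inhibition is calculated relative to solvent-treated cultures.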

[6] = NCI Yeast Anticancer Drug Screen. Data for the mlh1 rad18 strain (AID 175); conditions: S. cerevisiae mlh1 rad18 strain growth inhibition; at 50.0 µM; hits give high values
Procedure, shortened: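 A repair-deficient yeast strain is exposed to test compound, and growth is scored relative to vehicle-treated controls.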

Measured: growth inhibition

Cc1ccc(N=C(C(c2ccccc2)c2ccccc2)N(CCCl)CCCl)cc1
inactive: [1] 24.2% | [2] 3.45% | [3] 19.9% | [4] 13.3% | [5] 18.1% | [6] 24.1%

C/C=C/C(=O)O
inactive: [1] 4.3% | [2] -4.65% | [3] -24.5% | [4] 10.2% | [5] -0.05% | [6] -9.75%

ICc1nc2ccccc2[nH]1
inactive: [1] 15.6% | [2] -3.6% | [3] 3.65% | [4] -1.75% | [5] -14.5% | [6] 6.1%

NC1C(=O)NC(=O)NC1=O
inactive: [1] 4.2% | [2] 11.4% | [3] 8.4% | [4] 15.1% | [5] 4.6% | [6] 22.8%

c1ccc(C[N+]23CN4CN(CN(C4)C2)C3)cc1
inactive: [1] 9.5% | [2] -20% | [3] -7.6% | [4] 8.65% | [5] -18.2% | [6] -6.5%

C[N+]1=C(c2cccnc2/C=N/O)OCC1(C)C
inactive: [1] 1.3% | [2] -19.4% | [3] -13.7% | [4] -5.1% | [5] -24.4% | [6] -33.1%

CC(C)(C)OP(O)(=S)OC(C)(C)C
inactive: [1] 14.5% | [2] 13.2% | [3] 15.8% | [4] 15.2% | [5] 16.1% | [6] 9.55%

O=c1ccc2c(O)c3ccoc3cc2o1
inactive: [1] -14.7% | [2] -10% | [3] 5.7% | [4] -5.05% | [5] 3.45% | [6] -22.9%

CS(=O)(=O)NC(=NCCOS(C)(=O)=O)N[N+](=O)[O-]
inactive: [1] 9% | [2] -8.5% | [3] 19.4% | [4] -6.85% | [5] 1.9% | [6] 11.8%

N#CC(OC1OC(C(=O)O)C(O)C(O)C1O)c1ccccc1 (stereo not given)
inactive: [1] 17.2% | [2] -14.5% | [3] -5.3% | [4] 3% | [5] 0.6% | [6] 2.25%

CC([OH2+])CNCCN.CC([OH2+])CNCCN.O=[N+]([O-])[O-].[Cu+2] (stereo not given)
inactive: [1] -10.1% | [2] -8.95% | [3] 5.25% | [4] -39.6% | [5] -0.7% | [6] 0.2%

S=C([S-])N1CCCCC1.S=C([S-])N1CCCCC1.[Zn]
active: [1] 79.5% | [2] 73.3% | [3] 96%
inactive: [4] 22.9% | [5] -3% | [6] 65%

CCCCOP(=O)(O)OCCCC.[V]
inactive: [1] -0.55% | [2] -1.55% | [3] -1.55% | [4] -17.1% | [5] -10.9% | [6] 0.65%

C[N+]1(C)C2CC(O)CC1C1OC12 (stereo not given)
inactive: [1] -4.35% | [2] 5.15% | [3] 1.45% | [4] 2.85% | [5] -3.75% | [6] 4.45%

CCOP(=O)(OCC)/C(C#N)=C/c1cccs1
inactive: [1] 0.5% | [2] -35.2% | [3] -15.2% | [4] -15.8% | [5] -41.8% | [6] -13.7%

CC(=O)NCN(C)[N+](=O)[O-]
inactive: [1] -9.6% | [2] -4.95% | [3] 8.85% | [4] -11% | [5] -19.8% | [6] -6.5%

[O-][Cl+3]([O-])([O-])O.[O-][n+]1c2ccccc2nc2ccccc21.[Zn+2]
inactive: [1] 58.1% | [2] 36.1% | [3] 18.6% | [4] 14.8% | [5] 28.3% | [6] 41.5%

O=[N+]([O-])c1ccc(CI)cc1
inactive: [1] 5.65% | [2] 34.2% | [3] 36.6% | [4] -3.55% | [5] 13.4% | [6] 23.3%

Oc1cccc(Cl)c1
inactive: [1] -3.15% | [2] -30.1% | [3] 4.75% | [4] 6.1% | [5] -2.45% | [6] 8.3%

CCC1(C(C)C=C(C)C)C(=O)NC(=O)NC1=O (stereo not given)
inactive: [1] -28.6% | [2] -12.4% | [3] -4.75% | [4] 1.45% | [5] 10.3% | [6] -10.2%

O=C(OC12CCN(CC1)CC2)c1ccccc1
inactive: [1] -7.55% | [2] 8.6% | [3] 4.25% | [4] -50.2% | [5] 8.15% | [6] 0.5%

CC(=O)C1(O)CCC2(O)C3(O)CC=C4CC(O)CCC4(C)C3CC(OC(=O)c3ccc(O)cc3)C12C (stereo not given)
inactive: [1] 8.5% | [2] 2.85% | [3] -12.8% | [4] -1.7% | [5] -1.6% | [6] -50.4%

Cc1ccccc1NC(N)=S
inactive: [1] 27.6% | [2] 9.15% | [3] -8.2% | [4] 1.55% | [5] 5.4% | [6] 15.7%

c1ccc(CC[N+]23CC[N+](CCc4ccccc4)(CC2)C3)cc1
inactive: [1] 27.9% | [2] 3.2% | [3] 1.4% | [4] -25.6% | [5] 4.5% | [6] 16%

CSP(N)(=O)OC(C)C (stereo not given)
inactive: [1] -16.9% | [2] 11.8% | [3] -15.6% | [4] -23.6% | [5] -33.6% | [6] 15.8%

NNC(=O)c1ccccc1
inactive: [1] -1.8% | [2] -2.05% | [3] -11.8% | [4] -36% | [5] -1.25% | [6] -19%

O=S(c1ccc(Cl)cc1)c1ccc(Cl)cc1
inactive: [1] 1.55% | [2] 17.9% | [3] 33.5% | [4] -66.2% | [5] 13.6% | [6] 19.1%

C(#CP(c1ccccc1)c1ccccc1)c1ccccc1
inactive: [1] 62.5% | [2] 34.5% | [4] 20.1%
active: [3] 74.8% | [5] 76.8% | [6] 85.5%

O=C1/C(=C\c2ccccc2)C2OCC=C3CN4CCC56c7ccccc7N1C5C2C3CC46 (stereo not given)
inactive: [1] -18.6% | [2] -33.1% | [3] -3.9% | [4] -3.25% | [5] -19.9% | [6] -9.05%

C=CCOCN1c2cc(OC)c([C@@]3(C(=O)OC)C[C@@H]4CN(CCc5c3[nH]c3ccccc53)C[C@](O)(CC)C4)cc2[C@@]23CCN4CC=C[C@@](CC)([C@@H](OC(C)=O)[C@](O)(C(=O)OC)[C@H]12)[C@H]43
inactive: [1] -21.2% | [2] -8.75% | [3] 2.35% | [4] 0.2% | [5] -0.05% | [6] -16.4%

NC(=Nc1ccccc1)Nc1ccccc1 (tested in a mixture with another compound)
inactive: [1] -1.65% | [2] -12.1% | [3] 1.7% | [4] 13.2% | [5] 6.4% | [6] 6.35%

O=[N+]([O-])c1ccc(/C=C/c2ccc(S(=O)(=O)F)cc2Cl)c(Cl)c1
inactive: [1] -13.2% | [2] -11.2% | [3] 0.75% | [4] -34.3% | [5] -6.7% | [6] -4.35%

CCN1CCc2cc(OC)c(OC)cc2C1
inactive: [1] 0.15% | [2] 4.7% | [3] 6.45% | [4] -25.9% | [5] -0.6% | [6] 3.5%

CCOP(=O)(OCC)/C(C#N)=C/c1nccn1C
inactive: [1] -15.2% | [2] 0.15% | [3] -13.7% | [4] 34.3% | [5] 24.1% | [6] -34.4%

[C-]#[O+].[C-]#[O+].[C-]#[O+].[C-]#[O+].[Cr].c1ccc([As](CC[As](c2ccccc2)c2ccccc2)c2ccccc2)cc1
inactive: [1] 22.9% | [2] 21.4% | [3] 8% | [4] 6.65% | [5] 36.2% | [6] 29.1%

O=S(=O)(F)c1ccccc1C[P+](c1ccccc1)(c1ccccc1)c1ccccc1
inactive: [3] 66% | [4] 66.7%
active: [1] 84.2% | [2] 86% | [5] 82.8% | [6] 91%

CC(=O)C(CN1CCCCC1)C(c1ccccc1)c1c(O)c2ccccc2oc1=O (stereo not given)
inactive: [1] 6.8% | [2] -9% | [3] 9.25% | [4] 26.2% | [5] 33% | [6] 9.55%

ClC1OC(Cl)(Cl)C(Cl)(Cl)OC1(Cl)Cl (stereo not given)
inactive: [1] 7.7% | [2] 3.75% | [3] 35% | [4] -4.25% | [5] 18.8% | [6] 45.9%

O=C(C[n+]1ccccc1)C1CCCC2CC3CCCCC3CC21 (stereo not given)
inactive: [1] 1.9% | [2] 18.3% | [3] 29.9% | [4] 13.8% | [5] 22.1% | [6] 37.6%

O=[N+]([O-])OC(c1ccncc1)C(O[N+](=O)[O-])c1ccncc1 (stereo not given)
inactive: [1] 7.7% | [2] -2.35% | [3] -6.25% | [4] 16.9% | [5] -5.3% | [6] 21.3%
